Measurements published in PubChem BioAssay (NCI).
This is part of a sample that, as a whole, favours compounds with a hit. Of some 83,000 tested, about 20% had one in any assay.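 Percent growth is the endpoint: 0 to 100 indicates growth inhibition (40 means 60% inhibition), 0 means no net growth, and negative values indicate cell death.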 Values without a mark were called inactive. Activity calls are given as the source filed them. The calls were made as follows: active = growth percent below 10; inactive = the rest.

Tests used:
Assay in all cases: NCI-60 one-dose screen, 48 h (100 = growth as untreated, 0 = no growth, -100 = all killed)
Conditions in all cases: 10 µM
HCT-15 colon = system: HCT-15 colon
HT29 colon = system: HT29 colon
SNB-75 CNS = system: SNB-75 CNS
SNB-19 CNS = system: SNB-19 CNS
U251 CNS = system: U251 CNS
PC-3 prostate = system: PC-3 prostate
SK-MEL-5 melanoma = system: SK-MEL-5 melanoma
UACC-62 melanoma = system: UACC-62 melanoma
LOX IMVI melanoma = system: LOX IMVI melanoma
SK-MEL-28 melanoma = system: SK-MEL-28 melanoma
SK-MEL-2 melanoma = system: SK-MEL-2 melanoma
EKVX NSCLC = system: EKVX NSCLC
SN12C renal = system: SN12C renal
TK-10 renal = system: TK-10 renal
ACHN renal = system: ACHN renal
A498 renal = system: A498 renal
CCRF-CEM leukemia = system: CCRF-CEM leukemia
MOLT-4 leukemia = system: MOLT-4 leukemia
CAKI-1 renal = system: CAKI-1 renal
UO-31 renal = system: UO-31 renal

SMILES	growth (HCT-15 colon)	growth (HT29 colon)	growth (SNB-75 CNS)	growth (SNB-19 CNS) [%]	growth (U251 CNS)	growth (PC-3 prostate)	growth (SK-MEL-5 melanoma)	growth (UACC-62 melanoma)	growth (LOX IMVI melanoma)	growth (SK-MEL-28 melanoma)	growth (SK-MEL-2 melanoma)	growth (EKVX NSCLC)	growth (SN12C renal)	growth (TK-10 renal) [%]	growth (ACHN renal)	growth (A498 renal)	growth (CCRF-CEM leukemia)	growth (MOLT-4 leukemia)	growth (CAKI-1 renal)	growth (UO-31 renal) [%]
CCN1CCN(CCC(=O)Nc2cccc(-n3cc(-c4ccncc4)c(-c4ccc(Cl)c(OC)c4)n3)c2)CC1	13.7%	-23.4% (active)	9.22% (active)	39.4	-7.85% (active)	16.5%	-3.03% (active)	-17% (active)	-47.5% (active)	-52.3% (active)	-19.5% (active)	54.5%	38.8%	44.7	37.2%	-14.1% (active)	1.32% (active)	2.89% (active)	–	–
NS(=O)(=O)Oc1ccc(-c2ccc3sccc3c2)cc1	103%	107%	97.3%	101	88.8%	96.5%	95.9%	61.6%	95.2%	97.6%	105%	13.3%	94.3%	94	94.1%	99.8%	108%	97.4%	83.6%	–
O=C(O)Cc1ccc(O)c(O)c1	96.4%	115%	68.8%	102	109%	106%	94.1%	105%	107%	103%	109%	89.4%	99.4%	112	108%	–	-24.1% (active)	98.6%	99.5%	–
COc1ccc(-c2cc(-c3ccc(Cl)cc3)nc(SCCCC(=O)NO)n2)cc1OC	-4% (active)	6.66% (active)	2.56% (active)	14.8	12.4%	-5.41% (active)	-55.9% (active)	-60.1% (active)	-64.8% (active)	20.5%	13.3%	-13.8% (active)	6.47% (active)	17.8	-19.7% (active)	-40.1% (active)	–	9.38% (active)	-5.05% (active)	–
CC[C@@H](C(=O)[C@H](C)[C@H](O)[C@@H](C)[C@H]1O[C@H]([C@@H](CC)C(=O)N(CC)CC)CC[C@H]1C)C1O[C@]2(C=C[C@@H](O)[C@]3(CC[C@@](C)([C@H]4CC[C@](O)(CC)[C@H](C)O4)O3)O2)[C@H](C)C[C@@H]1C (some centres not stated)	9.17% (active)	13.8%	6.47% (active)	12.8	24.2%	3.64% (active)	-74.7% (active)	14.3%	31%	27%	0.113% (active)	1.82% (active)	17.4%	24.3	5.95% (active)	13.8%	–	28.9%	8.82% (active)	–
COc1cc2cc(Oc3ccc(NC(=O)c4ccc(Cl)c(C(F)(F)F)c4)cc3)c(C)nc2cc1OC	26.9%	26%	68.4%	39.3	2.03% (active)	4.32% (active)	25.5%	13.9%	33%	66.9%	31.2%	18.8%	24.1%	–	26.6%	24.3%	–	18%	21.6%	18.3
Cc1ccc(C)c(COc2cc(NC(=O)c3ccc4c(c3)OCO4)ccc2N(C)S(C)(=O)=O)c1	11.2%	5.29% (active)	4.74% (active)	18.3	12.9%	26.8%	-42.5% (active)	15.8%	36%	64.6%	37.6%	29.6%	27.2%	54.1	29.3%	-11.3% (active)	13.2%	7.75% (active)	15.6%	–
CCN1C(=O)CC(SC2CC(=O)N(CC)C2=O)C1=O (configuration not stated)	105%	79.7%	97.4%	95.7	102%	101%	104%	102%	95.2%	112%	93.6%	95.9%	98.6%	89.4	106%	74.9%	94.1%	72%	95.1%	–
